# According to the supplement of paper PMC9262897, “Low-cost anti-mycobacterial drug discovery using engineered E. coli” (Nature Communications, 2022):
# Where a name gives a salt, the structure may show the parent alone. ± gives the standard deviation of the averaged measurements.
# Key:
# Assay in all cases: growth (OD600 after 10 h); higher = more growth (less inhibition)
# [1] = tested on: E. coli TESEC Alr+ wild-type control; conditions: compound 0.1 mM; raw OD600 reference: median of DMSO wells 0.241, cell-free background 0.041
# Method: (§1)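 TESEC Mtb Alr E. coli, or the Alr+ wild-type control, in 384-well plates with Prestwick library compounds at 0.1 mM and 1% DMSO, across arabinose induction levels of 1E3 to 1E7 nM. Growth is read as OD600 after 10 h at 37 °C in triplicate biological replicates.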
# E. coli TESEC Mtb Alr [2] = conditions: compound 0.1 mM
# Method: as §1
# E. coli TESEC Mtb Asd = conditions: compound 0.1 mM
# Method: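 TESEC E. coli strains in which the native enzyme is deleted and replaced by arabinose-inducible Mtb Asd, DapB, CysH or TrpD, each grown in its selective medium. Strains were screened against the Prestwick library at 0.1 mM and 1% DMSO in 384-well format at low and high arabinose induction. Growth is read as OD600 after 10 h in triplicate.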
# E. coli TESEC Mtb Alr [3] = conditions: compound 0.1 mM; remark: listed apart in the source
# Method: (§2)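 TESEC Mtb Alr E. coli (ΔaraC ΔtolC ΔentC Δalr ΔdadX, arabinose-inducible Mtb Alr) or the Alr+ wild-type control strain, grown in defined M9-fructose medium without D-alanine in 96-well plates with Prestwick library compounds at 0.1 mM and 1% DMSO. Low Alr induction is 0.1 µM arabinose and high induction is 10 mM arabinose.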
# [4] = tested on: E. coli TESEC Alr+ wild-type control; conditions: compound 0.1 mM; raw OD600 reference: median of DMSO wells 0.49, cell-free background 0.052
# Method: as §2
# [5] = arabinose 1000 nM, raw OD600 reference: median of DMSO wells 0.294, cell-free background 0.041
# [6] = arabinose 10000 nM, raw OD600 reference: median of DMSO wells 0.264, cell-free background 0.041
# [7] = arabinose 100000 nM, raw OD600 reference: median of DMSO wells 0.201, cell-free background 0.041
# [8] = arabinose 1000000 nM, raw OD600 reference: median of DMSO wells 0.193, cell-free background 0.041
# [9] = arabinose 10000000 nM, raw OD600 reference: median of DMSO wells 0.146, cell-free background 0.041
# [10] = arabinose induction (level): High, raw OD600 reference: median of DMSO wells 0.331, cell-free background 0.041
# [11] = arabinose induction (level): Low, raw OD600 reference: median of DMSO wells 0.417, cell-free background 0.041
# [12] = arabinose 100 nM, raw OD600 reference: median of DMSO wells 0.413, cell-free background 0.052
# [13] = arabinose 10000000 nM, raw OD600 reference: median of DMSO wells […], cell-free background 0.052
Structure (SMILES),growth [1],growth (E. coli TESEC Mtb Alr [2]; [5]),growth (E. coli TESEC Mtb Alr [2]; [6]),growth (E. coli TESEC Mtb Alr [2]; [7]),growth (E. coli TESEC Mtb Alr [2]; [8]),growth (E. coli TESEC Mtb Alr [2]; [9]),growth (E. coli TESEC Mtb Asd; [10]),growth (E. coli TESEC Mtb Asd; [11]),growth (E. coli TESEC Mtb Alr [3]; [12]),growth (E. coli TESEC Mtb Alr [3]; [13]),growth [4]
COc1ccc(Cc2nccc3cc(OC)c(OC)cc23)cc1OC [Papaverine hydrochloride],0.153 ± 0.0032,0.199 ± 0.0045,0.215 ± 0.0047,0.141 ± 0.0019,0.087 ± 0.0015,0.133 ± 0.0021,0.133 ± 0.013,0.262 ± 0.035,0.397 ± 0.0098,0.22 ± 0.0059,
CNC(=O)Oc1ccc2c(c1)[C@]1(C)CCN(C)[C@@H]1N2C [Eserine hemisulfate salt],0.229 ± 0.0049,0.289 ± 0.0076,0.251 ± 0.003,0.203 ± 0.025,0.184 ± 0.0065,0.139 ± 0.008,0.328 ± 0.037,0.408 ± 0.048,0.409 ± 0.017,0.366 ± 0.01,
CN1C[C@H](CNC(=O)OCc2ccccc2)C[C@@H]2c3cccc4c3c(cn4C)C[C@H]21 [Metergoline],0.0409 ± 0.00056,0.0429 ± 0.0039,0.04017 ± 0.00032,0.0428 ± 0.00093,0.0401 ± 0.00017,0.0432 ± 0.0024,0.0522 ± 0.002,0.0487 ± 0.0029,0.278 ± 0.2,0.05077 ± 0.00012,
C[CH2][Hg][S]c1ccccc1C(=O)[O-].[Na+] [Thimerosal],0.0433 ± 0.0046,0.162 ± 0.018,0.117 ± 0.01,0.0992 ± 0.0084,0.04637 ± 0.00025,0.0615 ± 0.0003,0.0491 ± 0.0015,0.0488 ± 0.0015,0.355 ± 0.036,0.0589 ± 0.0027,
CC(C)N(CCC(C(N)=O)(c1ccccc1)c1ccccn1)C(C)C (stereo not given) [Disopyramide],0.2355 ± 0.0022,0.285 ± 0.018,0.25 ± 0.0026,0.195 ± 0.0071,0.171 ± 0.0034,0.14 ± 0.0064,0.313 ± 0.084,0.408 ± 0.057,0.41 ± 0.0056,0.351 ± 0.007,0.543 ± 0.056
C[C@]12CCC(=O)C(O)=C1CC[C@@H]1[C@@H]2CC[C@]2(C)C(=O)CC[C@@H]12 [Formestane],0.115 ± 0.0066,0.182 ± 0.011,0.228 ± 0.014,0.1 ± 0.0018,0.0848 ± 0.0012,0.1103 ± 0.00057,0.13 ± 0.017,0.25 ± 0.052,0.373 ± 0.025,0.133 ± 0.017,0.392 ± 0.026
Clc1ccc(C(OCCN2CCCCC2)c2ccccc2)cc1 (stereo not given) [Cloperastine hydrochloride],0.186 ± 0.0072,0.232 ± 0.0029,0.2462 ± 0.0014,0.174 ± 0.0052,0.0487 ± 0.0015,0.0546 ± 0.00059,0.113 ± 0.002,0.154 ± 0.0084,0.4058 ± 0.0039,0.147 ± 0.085,
COc1cc2c(c(OC)c1OC)-c1ccc(OC)c(=O)cc1[C@@H](NC(C)=O)CC2 [Colchicine],0.226 ± 0.0076,0.262 ± 0.034,0.267 ± 0.0042,0.204 ± 0.025,0.185 ± 0.0039,0.144 ± 0.0049,0.276 ± 0.063,0.355 ± 0.1,0.423 ± 0.038,0.322 ± 0.0069,
COc1ccc(CCN2CCC(Nc3nc4ccccc4n3Cc3ccc(F)cc3)CC2)cc1 [Astemizole],0.041 ± 0.00045,0.0406 ± 0.00056,0.04013 ± 0.00025,0.0411 ± 0.0019,0.04007 ± 0.00031,0.0404 ± 0.0002,0.0477 ± 0.0029,0.053 ± 0.004,0.176 ± 0.22,0.0525 ± 0.0011,0.0478 ± 0.00075
O=c1[nH]oc2c1CCNC2 [THIP Hydrochloride],0.26 ± 0.0053,0.316 ± 0.0096,0.266 ± 0.0055,0.2 ± 0.019,0.194 ± 0.014,0.136 ± 0.0034,0.262 ± 0.035,0.433 ± 0.04,0.41 ± 0.013,0.349 ± 0.018,
C[C@H](N)[C@H](O)c1ccc(O)c(O)c1 [Levonordefrin],0.1755 ± 0.00087,0.276 ± 0.013,0.26 ± 0.0038,0.206 ± 0.0036,0.118 ± 0.0043,0.131 ± 0.0047,0.194 ± 0.014,0.357 ± 0.0047,0.398 ± 0.024,0.371 ± 0.017,0.465 ± 0.099
C[N+]1(C)CCCC(OC(=O)C(O)(c2ccccc2)c2ccccc2)C1 (stereo not given) [Mepenzolate bromide],0.235 ± 0.006,0.307 ± 0.016,0.258 ± 0.0015,0.203 ± 0.022,0.179 ± 0.0065,0.137 ± 0.0056,0.307 ± 0.038,0.461 ± 0.02,0.405 ± 0.0053,0.345 ± 0.014,0.435 ± 0.012
CC(C)(C)NCC(O)c1ccccc1Cl (stereo not given) [Tulobuterol],0.22 ± 0.005,0.272 ± 0.0075,0.273 ± 0.0098,0.174 ± 0.013,0.203 ± 0.0095,0.1357 ± 0.00093,0.246 ± 0.067,0.296 ± 0.019,0.409 ± 0.0083,0.341 ± 0.018,
C[C@]12CC[C@H](O)C[C@H]1CC[C@@H]1[C@@H]2CC[C@]2(C)[C@@H](C3=CC(=O)OC3)CC[C@]12O [Digitoxigenin],0.147 ± 0.0028,,,,,,0.154 ± 0.0042,0.289 ± 0.096,0.41 ± 0.0093,0.227 ± 0.01,
O=C(O)CCCc1ccc(N(CCCl)CCCl)cc1 [Chlorambucil],0.2478 ± 0.002,0.296 ± 0.0033,0.263 ± 0.0054,0.206 ± 0.0083,0.191 ± 0.0081,0.135 ± 0.0069,0.258 ± 0.086,0.288 ± 0.096,0.429 ± 0.0069,0.326 ± 0.016,
